Data from PubChem BioAssay (EPA / NIEHS).
Active and inactive are the calls of the source. How the source made its calls: active means hit-call score of the fitted dose curve at least 0.9, where 1 is the maximum; inactive means score below 0.9.

Key:
Details in all cases: mRNA level, 48 h; actives raise or lower the signal
[1] = read-out: succinate dehydrogenase complex iron sulfur subunit B (SDHB), SDHB (gene 6390); assay: LTEA_HepaRG_SDHB: Life Technologies and Expression Analysis (LTEA) Assay for succinate dehydrogenase complex iron sulfur subunit B (SDHB) using HepaRG (AID 2283528)
How it was run: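 HepaRG, 48 h exposure, 8-pt half-log series from 100 uM in 0.5% DMSO, duplicates. Readout: SDHB mRNA by Fluidigm qRT-PCR vs housekeeping genes; bidirectional fit relative to DMSO.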

[2] = read-out: Signal transducer and activator of transcription 3 (Homo sapiens) (UniProt P40763); assay: LTEA_HepaRG_STAT3: Life Technologies and Expression Analysis (LTEA) Assay for Signal transducer and activator of transcription (STAT3) using HepaRG (AID 2283529)
How it was run: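 Read-out is STAT3 mRNA level by qRT-PCR, normalized to three housekeeping genes, in human HepaRG liver cells treated for 48 h. Concentrations ran from 100 uM downward in half-log steps; curves were fitted for gain or loss relative to 0.5% DMSO.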

[3] = read-out: solute carrier (SLCO1B1), SLCO1B1 (gene 10599); assay: LTEA_HepaRG_SLCO1B1: Life Technologies and Expression Analysis (LTEA) Assay for solute carrier (SLCO1B1) using HepaRG (AID 2283530)
How it was run: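 Differentiated human HepaRG cells were exposed for 48 h in serum-free induction medium to eight half-log concentrations, top 100 uM, in 0.5% DMSO. SLCO1B1 mRNA was measured by qRT-PCR, normalized to ACTB, GAPDH and POLR2A, and fitted bidirectionally against DMSO.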

[4] = read-out: sulfotransferase 2A1 (SULT2A1), SULT2A1 (gene 6822); assay: LTEA_HepaRG_SULT2A1: Life Technologies and Expression Analysis (LTEA) Assay for sulfotransferase 2A1 (SULT2A1) using HepaRG (AID 2283531)
How it was run: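 HepaRG human liver cells, 48 h exposure in serum-free induction medium to 8 half-log concentrations topping at 100 µM (0.5% DMSO), duplicate wells. SULT2A1 mRNA measured by TaqMan qRT-PCR, normalized to ACTB/GAPDH/POLR2A; bidirectional fit against DMSO.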

[5] = read-out: Transforming Growth Factor (TGFA), TGFA (gene 7039); assay: LTEA_HepaRG_TGFA: Life Technologies and Expression Analysis (LTEA) Assay for Transforming Growth Factor (TGFA) using HepaRG (AID 2283532)
How it was run: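 HepaRG (human liver line), 48 h exposure, 8 conc. half-log down from 100 uM, 0.5% DMSO vehicle, duplicates; serum-free induction medium. TGFA mRNA by TaqMan qRT-PCR, ACTB/GAPDH/POLR2A normalization; gain/loss fit vs DMSO.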

[6] = read-out: Transforming Growth Factor (TGFB1), TGFB1 (gene 7040); assay: LTEA_HepaRG_TGFB1: Life Technologies and Expression Analysis (LTEA) Assay for Transforming Growth Factor (TGFB1) Transporter using HepaRG (AID 2283533)
How it was run: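 Differentiated HepaRG cells exposed 48 hr in serum-free induction medium to eight half-log concentrations up to 100 uM (0.5% DMSO), duplicate; TGFB1 mRNA by TaqMan qRT-PCR normalised to ACTB, GAPDH, POLR2A; bidirectional fit against DMSO.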

TIMP1, TIMP1 (gene 7076) = assay: LTEA_HepaRG_TIMP1: Life Technologies and Expression Analysis (LTEA) Assay for TIMP1 using HepaRG (AID 2283534)
How it was run: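 Differentiated HepaRG cells exposed 48 h in serum-free induction medium, duplicates, eight half-log concentrations from 100 uM in 0.5% DMSO. TIMP1 mRNA by qRT-PCR normalized to ACTB, GAPDH, POLR2A; bidirectional fitting against DMSO.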

[7] = read-out: Tumor necrosis factor receptor 1 (TNFRSF1A), TNFRSF1A (gene 7132); assay: LTEA_HepaRG_TNFRSF1A: Life Technologies and Expression Analysis (LTEA) Assay for Tumor necrosis factor receptor 1 (TNFRSF1A) using HepaRG (AID 2283535)
How it was run: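 Differentiated HepaRG cells in serum-free induction medium, exposed 48 h in duplicate to 8 half-log concentrations up to 100 uM in 0.5% DMSO. TNFRSF1A mRNA by Fluidigm TaqMan qRT-PCR, normalized to ACTB, GAPDH, POLR2A; bidirectional fit.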

[8] = read-out: Thyroid Hormone Responsive (THRSP), THRSP (gene 7069); assay: LTEA_HepaRG_THRSP: Life Technologies and Expression Analysis (LTEA) Assay for Thyroid Hormone Responsive (THRSP) using HepaRG (AID 2283536)
How it was run: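 mRNA induction or loss relative to 0.5% DMSO vehicle was fitted bidirectionally across an eight-point curve whose highest exposure was 100 uM. Human HepaRG liver cells received chemicals in duplicate over 48 h before RNA extraction.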

[9] = read-out: UDP glucuronosyltransferase (UGT1A1), UGT1A1 (gene 54658); assay: LTEA_HepaRG_UGT1A1: Life Technologies and Expression Analysis (LTEA) Assay for UDP glucuronosyltransferase (UGT1A1) using HepaRG (AID 2283538)
How it was run: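 Human liver HepaRG cultures receive test chemical for 48 h, up to 100 uM in 0.5% DMSO, with phenobarbital induction controls. UGT1A1 mRNA is measured by qRT-PCR and normalized to ACTB, GAPDH and POLR2A.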

Measured: AC50

Signal transducer and activator of transcription 3 (Homo sapiens), sequence (P40763 whole entry, looked up): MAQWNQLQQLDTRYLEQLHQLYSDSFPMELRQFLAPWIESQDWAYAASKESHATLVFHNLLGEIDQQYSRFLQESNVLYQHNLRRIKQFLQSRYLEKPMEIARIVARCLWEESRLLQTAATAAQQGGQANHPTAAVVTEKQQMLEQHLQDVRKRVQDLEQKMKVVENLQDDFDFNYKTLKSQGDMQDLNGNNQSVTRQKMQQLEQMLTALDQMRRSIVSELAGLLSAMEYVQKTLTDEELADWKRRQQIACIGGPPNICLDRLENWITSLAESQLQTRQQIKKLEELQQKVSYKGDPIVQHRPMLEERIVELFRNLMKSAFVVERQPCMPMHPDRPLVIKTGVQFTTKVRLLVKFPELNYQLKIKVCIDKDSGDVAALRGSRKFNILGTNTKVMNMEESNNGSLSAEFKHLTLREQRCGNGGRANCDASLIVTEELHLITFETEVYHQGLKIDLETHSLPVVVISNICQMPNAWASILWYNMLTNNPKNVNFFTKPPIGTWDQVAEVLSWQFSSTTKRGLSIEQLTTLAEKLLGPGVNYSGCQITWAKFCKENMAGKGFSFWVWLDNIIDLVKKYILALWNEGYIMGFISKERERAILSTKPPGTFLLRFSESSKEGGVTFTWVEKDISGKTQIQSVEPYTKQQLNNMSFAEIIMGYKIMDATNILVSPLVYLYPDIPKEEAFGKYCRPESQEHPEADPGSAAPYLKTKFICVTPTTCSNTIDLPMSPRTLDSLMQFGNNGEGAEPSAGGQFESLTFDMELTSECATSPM

CCc1ccc(O)c(C(C)(C)C)c1
inactive: all assays above

Cc1nc(-c2ccccn2)ncc1C(=O)Nn1cc(C)c2cc(F)ccc21
active: [9] 12 µM
inactive: all other assays above

CC[C@H](C)C(=O)O[C@H]1C[C@H](O)C=C2C=C[C@H](C)[C@H](CC[C@@H](O)C[C@@H](O)CC(=O)O)[C@H]21
active: [8] 21.9 µM
inactive: all other assays above

CCCCC(CC)C(=O)OCCOCCOCCOC(=O)C(CC)CCCC (centres undefined)
active: [7] 78.2 µM
inactive: all other assays above

COS(C)(=O)=O
inactive: all assays above

Cn1cc[nH]c1=S
not listed: [3]
inactive: all other assays above

O=C(O)c1ccc2c(c1)nc(C(=O)NC1CCN(C3CC3)CC1)n2Cc1cc(-c2ccc(Cl)s2)on1
inactive: all assays above

CC(C)C(=O)Nc1ccc([N+](=O)[O-])c(C(F)(F)F)c1
active: [3] 63.6 µM | [4] 79.6 µM | [5] 82.3 µM | TIMP1, TIMP1 (gene 7076) 28.7 µM | [8] 10.9 µM | [9] 90.1 µM
inactive: [1] | [2] | [6] | [7]

OCc1ccccc1
inactive: all assays above

CC(C)c1nnc2ccc(-c3ocnc3-c3cc(F)ccc3F)cn12
active: [3] 50 µM | [4] 94 µM | [8] 9.92 µM | [9] 0.836 µM
inactive: all other assays above

O=C1CN(N=Cc2ccc([N+](=O)[O-])o2)C(=O)N1
active: [1] 16.1 µM | [8] 9.92 µM
inactive: all other assays above

c1ccc2c(c1)-c1cccc3c1c-2cc1ccccc13
inactive: [6] | [9]
active: [1] 11.4 µM | [2] 6.57 µM | [3] 13.7 µM | [4] 16.8 µM | [5] 7.13 µM | TIMP1, TIMP1 (gene 7076) 4.93 µM | [7] 14.7 µM | [8] 27.7 µM

OC(Cn1cncn1)(Cn1cncn1)c1ccc(F)cc1F
inactive: all assays above

O=C(NO)C1(NS(=O)(=O)c2ccc(Oc3ccc(F)cc3)cc2)CCOCC1
active: [8] 78.1 µM | [9] 12.2 µM
inactive: all other assays above

NC(=O)NN=Cc1ccc([N+](=O)[O-])o1
active: [5] 0.196 µM
not listed: [3]
inactive: all other assays above

CCCCCCCCCCCCCCCCOS(=O)(=O)O
active: TIMP1, TIMP1 (gene 7076) 0.351 µM | [8] 41.1 µM
inactive: all other assays above

C[C@]12C=CC(=O)C=C1CC[C@H]1[C@@H]3C[C@@H](O)[C@](O)(C(=O)CO)[C@@]3(C)C[C@H](O)[C@@]12F
not listed: [3]
inactive: all other assays above

CCCOc1ccc(S(=O)(=O)N2CCN(CC)CC2)cc1-c1nc2c(CC)n(Cc3ccccn3)nc2c(=O)[nH]1
active: [4] 18.1 µM | [6] 26.3 µM | [8] 50 µM | [9] 4.74 µM
not listed: [3]
inactive: all other assays above

OCCNCCO
active: [4] 21.9 µM | [9] 9.92 µM
inactive: all other assays above

CCCCCCOC(=O)CC(CC(=O)OCCCCCC)(OC(=O)CCC)C(=O)OCCCCCC
inactive: all assays above

O=C(O)c1cccc(C[C@@H]2COc3ccc(OCc4nc5cc(F)ccc5s4)cc3[C@@H]2O)c1
active: [3] 92.3 µM | [8] 80.5 µM
inactive: all other assays above

CCc1cccc(CC)c1N
inactive: all assays above

NC(N)=O
not listed: [3]
inactive: all other assays above

Cc1ccc(S(=O)(=O)NC(=O)NN2CCCCCC2)cc1
inactive: all assays above

CCOc1ccc2[nH]cc(C(=O)NCc3ccccc3)c(=O)c2n1
inactive: all assays above

Cc1nccn1-c1ccc(Sc2cccc(C3(C(N)=O)CCOCC3)c2)cc1
active: [1] 27.4 µM | [2] 1.93 µM | [4] 15 µM | [5] 9.24 µM | [6] 24.8 µM | [7] 7.54 µM | [8] 10.8 µM | [9] 23 µM
inactive: TIMP1, TIMP1 (gene 7076)

CNC(C)=O
inactive: all assays above

CC1(C)C(=O)N(Cl)C(=O)N1Cl
inactive: all assays above

C=CCc1cc(S(=O)(=O)c2ccc(O)c(CC=C)c2)ccc1O
active: [3] 85.4 µM | [4] 81.2 µM | [8] 88.4 µM
inactive: all other assays above

CCCc1ccccc1
inactive: all assays above

OC[C@H]1O[C@@H]2O[C@H]3[C@H](O)[C@@H](O)[C@@H](O[C@H]4[C@H](O)[C@@H](O)[C@@H](O[C@H]5[C@H](O)[C@@H](O)[C@@H](O[C@H]6[C@H](O)[C@@H](O)[C@@H](O[C@H]7[C@H](O)[C@@H](O)[C@@H](O[C@H]1[C@H](O)[C@H]2O)O[C@@H]7CO)O[C@@H]6CO)O[C@@H]5CO)O[C@@H]4CO)O[C@@H]3CO
inactive: all assays above

COCc1nnc(-c2ccc[n+]([O-])c2)n1-c1c(Cl)c(Cl)cc2[nH]c(=O)c(=O)[nH]c12
inactive: all assays above

CCCCCCCC1CCC(=O)O1 (centres undefined)
inactive: all assays above
